Screening results deposited in PubChem by The Scripps Research Institute Molecular Screening Center.
CHRM1 antagonist: human M1 muscarinic receptor antagonists, primary screen, CHO-K1 cells, Fluo-8 calcium fluorescence, 1536-well; Muscarinic acetylcholine receptor M1 (Homo sapiens), P11229; actives 1.3% (n = 360,000); inhibition, % at 3 µM; CHO-K1 hM1, ACh EC80 antagonist; AID 588852, 2011;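 active means percent inhibition above its own plate's cutoff, namely the mean of that plate's compound wells plus 3 SD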;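 further: peak over basal fluorescence ratio during 140 s after agonist addition; 0% = ACh EC80 plus DMSO and 100% = DMSO alone without agonist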
Target sequence (P11229 whole entry, looked up): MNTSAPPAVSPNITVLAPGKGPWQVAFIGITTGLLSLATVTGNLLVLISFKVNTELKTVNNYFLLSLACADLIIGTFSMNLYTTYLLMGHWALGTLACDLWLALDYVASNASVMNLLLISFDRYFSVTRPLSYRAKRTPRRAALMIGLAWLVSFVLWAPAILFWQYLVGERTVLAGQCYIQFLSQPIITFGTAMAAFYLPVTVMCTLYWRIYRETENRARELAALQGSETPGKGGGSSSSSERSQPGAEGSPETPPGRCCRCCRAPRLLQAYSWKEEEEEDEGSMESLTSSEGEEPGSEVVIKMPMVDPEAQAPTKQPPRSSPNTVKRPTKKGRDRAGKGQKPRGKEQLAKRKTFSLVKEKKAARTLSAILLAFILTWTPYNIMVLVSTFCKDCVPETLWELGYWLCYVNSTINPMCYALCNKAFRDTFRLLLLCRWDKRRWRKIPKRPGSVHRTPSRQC
M1 ag: human M1 muscarinic receptor agonists, primary screen, Fluo-8 calcium fluorescence, CHO-K1 cells, HTS | Muscarinic acetylcholine receptor M1 (Homo sapiens), P11229 | CHO-K1 hM1, agonist mode; 0% DMSO, 100% acetylcholine EC100 | activation, % at 3 µM | actives 0.33% (n = 360,000) | AID 588814, 2011;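 active means activation above the run's mean compound activation plus 3 SD, cut at about 16% in these data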;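 further: peak over basal fluorescence ratio within a 140 s kinetic read after compound addition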
M1 PAM: human M1 muscarinic receptor positive allosteric modulators, primary screen, CHO-K1 cells, Fluo-8 calcium fluorescence, 1536-well; Muscarinic acetylcholine receptor M1 (Homo sapiens), P11229; CHO-K1 hM1, ACh EC20; 0% = ACh EC20, 100% = maximal ACh; activation, % at 3 µM; actives 0.088% (n = 360,000); AID 588819, 2011; in the data active means activation above about 19%, passing the limit was not always enough
CHO-K1 Ca antag: nonselective inhibitor or artifact in parental CHO-K1 cells; ATP-induced calcium, Fluo-8 fluorescence; inhibition, % at 3 µM; actives 0.6% (n = 360,000);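 active means inhibition above a per-plate cutoff, the plate's mean sample inhibition plus 3 SD, cut at about 24% in these data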;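 further: 0% = DMSO plus EC80 ATP and 100% = DMSO alone without ATP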
CHO-K1 Ca PAM: nonselective calcium activators in parental CHO-K1 cells, primary screen, counter-screen for M1 PAM project, cell-based, Fluo-8 calcium fluorescence, full deck, 1536-well; ATP EC20; 0% at ATP EC20, 100% at ATP max; activation, % at 3 µM; actives 0.02% (n = 360,000); AID 602247, 2012;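 active means activation above the run cutoff, the mean activation of all test compounds plus 3 SD, cut at about 40% in these data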;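 further: peak over basal fluorescence ratio in a 140 s read after ATP addition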
CHO-K1 Ca ag: counter-screen for M1 agonists: effect in parental CHO-K1 cells; AID 602248, 2012; actives 0.48% (n = 360,000); Fluo-8 calcium fluorescence; scaled to maximal ATP response, vehicle zero; activation, % at 3 µM; in the data active means activation above about 15%;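 further: untransfected CHO-K1 host cells lacking M1 receptor as counterscreen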
Numbers without * were called inactive. The list is not random: actives were taken first. Their share in the collection is about 2.3%.

SMILES	CHRM1 antagonist	M1 ag	M1 PAM	CHO-K1 Ca antag	CHO-K1 Ca PAM	CHO-K1 Ca ag
CC(C)Cc1ccc(CN2CCCC(NC(=O)c3ccnn3C)C2)cc1 (stereo not drawn)	-5	0	-10	2	-7	9
CCCN1C(=O)/C(=C/c2c(NCCCOCC)nc3c(C)cccn3c2=O)SC1=S	-13	1	13	-8	22	0
Cc1ccc2c(c1)N(CC(=O)NC1CCCC1)C(=O)c1cccnc1O2	-10	-1	2	-1	8	1
CC1CCN(C(=O)C(C)OC(=O)CSc2ccc([N+](=O)[O-])cc2)CC1 (stereo not drawn)	-16	0	14	3	-14	0
CCCCCCN1C=CC(=C/C=C(\C#N)C(=O)OCC)C=C1	60*	150*	-38	43*	-16	73*
Cc1cc(C(=O)NCc2csc(-c3ccccc3)n2)no1	-18	0	11	0	-14	2
Cc1ccc(S(=O)(=O)N2CCCCC2C(=O)Nc2ccc(N(C)C)cc2)cc1 (stereo not drawn)	0	-4	-2	1	2	0
CCN1CCc2nc(NC(=O)c3ccccc3)sc2C1	4	-5	2	2	-2	0
O=C(O)CCC(=O)N1c2ccccc2NC2=C(C(=O)CC(c3ccc(F)cc3)C2)C1c1ccc([N+](=O)[O-])o1 (stereo not drawn)	8	-6	-9	25*	-18	0
OCCN1CCN(c2ncnc3c2ncn3[C@H]2CN(Cc3ccccc3)C[C@@H](CO)O2)CC1	-13	-4	7	-7	8	0
c1ccc(CCNc2c3c(nc4ncnn24)CCC3)cc1	11	2	-6	-1	7	21*
COc1ccc(C(=O)N2CCc3cc(OC)c(OC)cc3C2c2ccc(OC)c(OC)c2)cc1 (stereo not drawn)	-6	1	14	24*	-8	0
O=c1cc2oc3cc(O)c(O)cc3c(-c3ccccc3O)c-2cc1O	10	26*	-10	-1	2	11
COc1ccc(CNC(=O)COc2ccc(S(=O)(=O)N3CCOCC3)cc2)cc1	0	-2	0	-1	-10	1
Cc1ccc(C(=O)N[C@@H](Cc2ccccc2)C(=O)N2CCC3(CC2)NCCc2[nH]cnc23)cc1C	47*	-6	-20	-7	0	1
Nc1c(C(=O)NCCN2CCOCC2)c2nc3ccccc3nc2n1-c1cccc(F)c1	6	-4	0	-5	15	2
COc1cccc(CNCc2ccc(OC)c3ccccc23)c1OC	22	-1	-9	12	-1	23*
COc1ccc(OCc2nnc(SCC(=O)Nc3nnc(C4CC4)s3)n2C)cc1	-8	-10	8	-9	-2	0
COC(=O)C1=CN(c2cccc(Cl)c2)C=C(C(=O)OC)C1c1cccc(OC)c1	-18	-4	9	-4	13	0
COc1cccc(/C=C/C(=O)OCC(=O)NC2CC2)c1OC	-10	0	1	-14	4	0
COc1cccc(CNC(=O)CSc2nc(=O)n(Cc3ccncc3)c3c2CCC3)c1	-17	-7	10	-6	19	1
COc1ccc(Cc2nnc(NC(=O)c3ccccc3Cl)s2)cc1OC	-15	-2	8	-1	16	22*
CCOc1nc(OCC)c2cnn(C)c2n1	-3	0	2	5	-19	0
O=c1oc2ccccc2c(Nc2ccc(F)cc2)c1[N+](=O)[O-]	-17	0	10	-9	15	19*
C=CCn1c(-c2ccc(S(=O)(=O)N3CCOCC3)cc2)csc1=Nc1ccccc1	19	-1	-5	8	17	6
SMILES	CHRM1 antagonist	M1 ag	M1 PAM	CHO-K1 Ca antag	CHO-K1 Ca PAM	CHO-K1 Ca ag
CN(C(=O)c1ccccc1OCc1ccc(Cl)cc1)c1ccccc1	75*	-6	-23	1	16	0
O=C(O)c1cnc2ccc(Cl)cc2n1	9	-1	-5	3	-10	0
O=C(N/N=C/CCc1ccccc1)c1ccc(CN2c3cccc4cccc(c34)S2(=O)=O)cc1	-11	21*	17	-6	22	10
O=C1CCCN1c1ccc(S(=O)(=O)NCCOc2ccccc2)cc1	7	3	-3	18	-8	3
COc1ccc(C(CNC(=O)CNC(=O)c2ccc(F)cc2)N2CCCC2)cc1 (stereo not drawn)	-6	-5	4	-6	6	0
COc1ccc(NC(=O)c2cc3c(s2)CCC(C)C3)cc1S(=O)(=O)N1CCOCC1 (stereo not drawn)	-3	-4	3	25*	-12	4
CC(OC(=O)CCCN=C1NS(=O)(=O)c2ccccc21)C(=O)c1ccccc1 (stereo not drawn)	5	19*	-3	-4	6	16*
CCCCn1c(N)c(N(CC(C)C)C(=O)c2ccc(N3C(=O)CCC3=O)cc2)c(=O)[nH]c1=O	-10	2	10	-6	12	3
COc1ccc(C(=O)C(C)[n+]2ccc(C)c3ccccc32)cc1[N+](=O)[O-] (stereo not drawn)	43*	-4	-22	16	-9	2
COc1cc(OC)cc(C(=O)Nc2nc(CC(=O)NCc3ccccc3OC)cs2)c1	29*	-4	-12	3	-15	5
O=c1oc2cc(O)ccc2cc1-c1nc2ccccc2o1	26	54*	-19	13	-8	31*
CC[N+](CC)(CC)CCC(O)(c1ccccc1)C1CCCCC1 (stereo not drawn)	98*	-5	-25	-7	13	1
Cc1cc(-c2ccc(C)c(S(=O)(=O)NCC3CCN(Cc4ccc(F)cc4)CC3)c2)on1	-6	-4	-4	-14	0	4
CCCCOc1ccc(C(=O)NCC(=O)NC2CCCCC2)cc1	-8	-2	3	-1	4	0
CCOC(=O)C1CCN(C(=O)c2cccnc2)CC1	12	-3	27*	6	-1	0
CCOc1ccc(/C=C(\C(=O)O)c2ccc(S(=O)(=O)N3CCCCC3)s2)cc1OC	-20	-1	8	-7	10	0
C=C1C(C(=O)Nc2ccc(OCC)cc2)C1C(=O)Nc1ccc(OCC)cc1 (stereo not drawn)	8	-4	-1	0	-4	5
CCC1CCCCN1C(=O)CSc1nnc(-c2c[nH]c3ccccc23)o1 (stereo not drawn)	-9	-3	4	-17	18	4
CC(OC(=O)Cn1[nH]c(=O)c2ccccc2c1=O)C(=O)c1ccccc1 (stereo not drawn)	-7	6	20	24*	-30	1
COC(=O)c1ccc([C@@H]2C[C@H]3CN(Cc4cccnc4)C(=O)[C@]34CCCN24)cc1	-4	-14	3	2	16	0
